TAR Tat displ: HIV-1 TAR-Tat binding disruption. z-score (no concentration beside the values). HIV-1 TAR RNA, Tat peptide displacement FRET; active compounds read high. hit rate 0.6% among 100,000; active = z-score of 3 or more in at least 2 runs
CDC25B CDK2 inh: human CDC25B-CDK2/CyclinA binding inhibition; z-score (no concentration beside the values); P30305+P24941; AID 1259370; HTRF CDC25B-CDK2/CyclinA binding, anti-His/anti-Flag; active compounds read high; hit rate 0.72% among 94,000; in the data active = z-score above about 3.2
* = called active by the depositor; · = no result given. Compounds with a hit are over-represented: about 0.86% of the library has one in this group of screens.

SMILES | TAR Tat displ | CDC25B CDK2 inh
COc1ccc(OC)c(NC(=O)NC(C)c2c(-n3cccc3)sc3c2CCCC3)c1 (stereo not drawn) | -0.12 | -5.1
Cc1cc(C)c2c(n1)sc1c(C)c3c(nc12)CCC3 | · | -4.2
Cc1ccc(-n2ncc3c(NCCCOC(C)C)ncnc32)cc1C | 2.1 | ·
CC(C)CC(NS(=O)(=O)c1ccc2c(c1)CCCC(=O)N2)C(=O)NC1CCCC1 (stereo not drawn) | 0.44 | ·
CN(CCCNS(=O)(=O)c1cc2c(cc1Cl)NC(=O)CO2)c1ccccc1 | 0.49 | ·
Cn1c(=O)c2c(-c3ccccc3Br)n(-c3ccccc3)cc2n(C)c1=O | 0.54 | -0.69
CC1Cc2ccccc2N1c1ccc(C(=O)NCCN(C)C)s1 (stereo not drawn) | 0.57 | ·
O=C1c2ccccc2C(=O)c2c1oc(C(F)(F)F)c2C(=O)c1ccc2ccccc2c1 | · | 9.3*
Cn1c(=O)[nH]c2nnc(-c3ccc4c(c3)OCO4)nc2c1=O | -0.58 | -1.3
CCc1c(C)nc(-n2nc(C)cc2NC(=O)C2c3ccccc3Oc3ccccc32)[nH]c1=O | -0.31 | ·
O=C(Cn1c(=O)oc2ccc(C(=O)N3CCCC3)cc21)Nc1nc2ccccc2s1 | 1.4 | ·
Cc1ccc(-c2ccccc2)n1-c1cccnc1 | 1.1 | 17*
Cc1cc(C)c(-c2c(N3CCCC3)c(=O)c2=O)cc1C | 0.28 | ·
N#CC1=C2SCN(Cc3cccnc3)CN2C(=O)CC1c1ccc(F)cc1 (stereo not drawn) | 1.1 | 0.53
CC(=O)Oc1cc(OC(C)=O)c2c(c1)O[C@H](c1ccc(OC(C)=O)c(OC(C)=O)c1)[C@@H](OC(C)=O)C2 | 0.8 | ·
COc1cc(CNc2ccc3[nH]c(=O)[nH]c3c2)cc(Br)c1OC | -0.05 | 8.7*
O=C(NCc1ccc2c(c1)OCO2)c1ccc2nc(-c3ccco3)c(-c3ccco3)nc2c1 | 60* | ·
COc1cc(CN2CCN(C3C4CC5CC(C4)CC3C5)CC2)cc(OC)c1O (stereo not drawn) | · | -3.4
Cc1cc(C(=O)C(=O)Nc2nnc(-c3ccco3)s2)c(C)n1-c1ccccc1Cl | 33* | -1.1
CCOC(=O)C1CCCN(C2=NS(=O)(=O)C(c3ccc(C)c(C)c3)=C2C)C1 (stereo not drawn) | 1.2 | -5.5
NNC(=O)c1csc(-c2cccc(-n3cccc3)c2)n1 | · | 17*
CCC1Sc2ccc(S(=O)(=O)Nc3ccc(F)cc3)cc2NC1=O (stereo not drawn) | 1 | ·
COc1ccc(NS(=O)(=O)c2ccc3c4c(cccc24)C(=O)N3)cc1 | 2.2 | -0.99
CCN(Cc1nc(-c2ccc(C)cc2)no1)S(=O)(=O)c1ccc(F)cc1 | 1 | 0.23
Cc1ccc(-c2csc(Nc3ccccn3)n2)cc1 | 0.8 | -0.98
SMILES | TAR Tat displ | CDC25B CDK2 inh
O=C1c2ccccc2-c2onc3c(N4CCN(c5ccc(F)cc5)CC4)cc(NCCO)c1c23 | 2.4 | 6.3
COc1ccc2ccccc2c1C1CC(=O)N2CN(C3CCCCC3)CSC2=C1C#N (stereo not drawn) | -1.6 | 6.1*
C=CCSc1nc2c(c(=O)[nH]1)C(c1ccc(Cl)cc1)C(C(=O)OC(C)C)=C(C)N2 (stereo not drawn) | 0.2 | 0.77
Cc1oc(-c2ccc(Cl)cc2)cc1-c1nn2c(-c3ccco3)nnc2s1 | 1.4 | -1.3
CCOc1cc(CNc2ccc3[nH]c(=O)[nH]c3c2)cc(Cl)c1OCC | -2.6 | 7.7*
COc1cc(OC)c(C2Nc3cccc4cccc(c34)N2)c(OC)c1 | 2.6 | -3
O=C(Cc1cccs1)Nc1ccc2[nH]c(=O)[nH]c2c1 | 1.2 | ·
Fc1ccc(-c2nc3c4c5c(sc4ncn3n2)CCCC5)cc1 | 4.4 | 0.51
Cc1nc(N2CCN(C)CC2)cc(N2CCN(C(=O)Nc3ccccc3)CC2)n1 | -0.13 | -0.2
Cc1nc2nc(NCc3cccs3)[nH]n2c(=O)c1CCC(=O)Nc1ccccn1 | -1.4 | -0.3
COc1ccc(S(=O)(=O)c2c(C(=O)c3ccc(C)cc3)cnc3cc4c(cc23)OCCO4)cc1 | 0.27 | 6.7*
CC(C)(C)C(=O)NNC(=O)c1cnccc1C(F)(F)F | · | -1.6
CCOc1ccccc1-c1nn2c(-c3ccccc3OC)nnc2s1 | -0.01 | -2.3
CC12CN3CC(c4ccccc4)(CN(C1)C3c1ccccc1O)C2=O (stereo not drawn) | -1.3 | -0.68
CCCCN1C(=O)C(O)(CC(=O)c2ccccc2)c2ccccc21 (stereo not drawn) | -1.6 | 12*
CC(C)OCCCNc1nnc2c3ccccc3n(C)c2n1 | 1.4 | -1.2
Cc1cccn2c(=O)c3cc(C(=O)Nc4ccc(S(N)(=O)=O)cc4)n(C)c3nc12 | 43* | ·
CCc1ccccc1N1CSC2=C(C#N)C(c3cccs3)CC(=O)N2C1 (stereo not drawn) | -0.35 | 6.7*
O=C(O)c1cc(N(Cc2ccccc2O)Cc2cc(O)ccc2O)ccc1O | 34* | ·
CC(=O)N1N=C(c2cccc3ccccc23)OC1c1cc(C)nc2ccccc12 (stereo not drawn) | 0.06 | ·
CC(=O)Oc1ccc2ccccc2c1-c1c(OC(C)=O)ccc2ccccc12 | -0.52 | -2
O=C(NCc1ccc(Cl)cc1)C1=Cc2sc3c(c2CS1)CCCC3 | -2.8 | ·
O=C(C1=C(Nc2cccc(Br)c2)c2ccccc2S1(=O)=O)N1CCOCC1 | 0.91 | ·
CCc1c(C)nc2nc(-c3ccco3)[nH]n2c1=O | -0.83 | -0.34
Cc1nc(-c2ccccc2)sc1C(=O)Nc1sc2c(c1C#N)CCC2 | 17* | 8.5
SMILES | TAR Tat displ | CDC25B CDK2 inh
CCOc1cccc2c1Oc1[nH]c(-c3cc(OC)c(OC)c(OC)c3)nc(=S)c1C2 | · | -1.4
C=Cc1ccc(CN2C(=O)N(c3cc(C)ccc3C)C3CS(=O)(=O)CC32)cc1 (stereo not drawn) | 0.02 | -1.1
Cc1c(C(=O)Nc2ccc3nsnc3c2)oc2ccc(Br)cc12 | 1.3 | -2
CN(C)S(=O)(=O)c1ccc2nc(NC(=O)c3ccc(S(C)(=O)=O)cc3)sc2c1 | 1.1 | ·
COc1ccc(C2CC(=O)N3CN(Cc4ccccc4)CSC3=C2C#N)c(OC)c1 (stereo not drawn) | 1.1 | 4.5*
COC(=O)C(N)Cc1ccc(O)c(O)c1 (stereo not drawn) | -0.49 | -2.2
CC1CCCC(NC(=O)C2(C)Cn3c(cc4occc43)C(=O)N2Cc2ccco2)C1C (stereo not drawn) | 4.2 | ·
Nc1cc2c(=O)c3cc(Cl)cc(Cl)c3[nH]c2c2c1C(=O)c1ccccc1C2=O | · | 10*
O=c1cc(CSc2nnc3c4ccccc4nc(-c4ccccc4)n23)nc2ccccn12 | -0.26 | ·
O=C(Nc1ccc2c(c1)C(=O)c1ccccc1C2=O)c1ccccc1 | · | -0.85
COc1ccc(OCC(=O)Nc2nn3c(-c4ccco4)nnc3s2)cc1 | 25* | 0.67
O=C1CC(c2ccco2)Cc2[nH]c(=O)c(-c3nc(-c4ccc(Br)cc4)cs3)cc21 (stereo not drawn) | 3.7* | 8.2*
CCCN1CCN(S(=O)(=O)c2ccc3[nH]c(=O)ccc3c2)CC1 | 3 | ·
O=C(O[C@@H]1Cc2c(O)cc(O)cc2O[C@@H]1c1cc(O)c(O)c(O)c1-c1c([C@H]2Oc3cc(O)cc(O)c3C[C@H]2O)cc(O)c(O)c1O)c1cc(O)c(O)c(O)c1 | 4.7* | ·
O=C(NC1CCSC1=O)c1cccc(C(=O)NC2CCSC2=O)c1 (stereo not drawn) | 26* | -0.45
Cc1cc2c3c([nH]c2cc1S(=O)(=O)Nc1ccc(S(N)(=O)=O)cc1)CCCC3=O | 11* | ·
CC1CCCN(c2cc(NCCCC(=O)O)c3c4c(onc24)-c2ccccc2C3=O)C1 (stereo not drawn) | -2.2 | 0.56
Cc1oc(-c2ccc(F)cc2)cc1-c1nn2c(-c3ccoc3C)nnc2s1 | 18* | 1.8
O=c1cc(-c2ccccc2)oc2ccc(-c3nn[nH]n3)cc12 | · | -1.1
CCOC(=O)c1nn(-c2ccccc2)c(=O)c2c(N)scc12 | -4.9 | 19*
CC(Sc1nc2c(c(=O)[nH]1)CCC2)C(=O)Nc1ccc(F)cc1 (stereo not drawn) | -0.17 | 0.64
COc1ccc2[nH]c(=O)cc(C(=O)O)c2c1 | 13* | 0.85

Screening data: PubChem, Center for Chemical Genomics, University of Michigan
